Assay results reported in PubChem BioAssay (NCI).
The panel holds about 79,000 compounds, 15% with a hit somewhere; the sample as a whole holds those more often. Activity calls are given as the source filed them. Cut-off read from the data, not from the text of the source: active = growth inhibition above about 70%; inactive = the rest.

Assays:
[1] = NCI Yeast Anticancer Drug Screen. Data for the mec2-1 strain (AID 157); conditions: S. cerevisiae mec2-1 strain, active compounds read high
Summary of the method: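 Strain: mec2-1 (DNA repair/cell cycle alteration). Compound exposure, then growth measured; inhibition expressed relative to vehicle.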

[2] = NCI Yeast Anticancer Drug Screen. Data for the rad14 strain (AID 159);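 note: 0% = growth of vehicle-treated control cultures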; conditions: S. cerevisiae rad14 strain growth inhibition, active compounds read high
Summary of the method: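 Screen for anticancer potential: a yeast strain altered in DNA damage repair is grown with compound, and reduced growth is quantified against vehicle controls.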

[3] = NCI Yeast Anticancer Drug Screen. Data for the sgs1 mgt1 strain (AID 161);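 note: 0% = growth of cultures given vehicle only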; conditions: S. cerevisiae sgs1 mgt1 strain, active compounds read high
Summary of the method: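 Genetically altered yeast, compound exposure, growth inhibition relative to vehicle.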

[4] = NCI Yeast Anticancer Drug Screen. Data for the cln2 rad14 strain (AID 165);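 note: 0% = growth equal to vehicle treated cultures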; conditions: S. cerevisiae cln2 rad14 strain, active compounds read high
Summary of the method: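 Compounds are applied to the cln2 rad14 yeast strain, and growth is then compared with that of vehicle-treated cultures to give inhibition.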

[5] = NCI Yeast Anticancer Drug Screen. Data for the bub3 strain (AID 167); conditions: S. cerevisiae bub3 mutant strain, active compounds read high
Summary of the method: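 Screening used yeast with an engineered genetic alteration affecting cell cycle control. Compound-exposed cultures were compared with vehicle cultures, and reduced growth was taken as inhibition.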

[6] = NCI Yeast Anticancer Drug Screen. Data for the wt2 strain (AID 169);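 note: 0% = growth of vehicle-treated yeast cultures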; conditions: S. cerevisiae wt2 strain growth inhibition, active compounds read high
Summary of the method: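 This strain belongs to a panel of yeast strains with defined genetic alterations in DNA damage repair or cell cycle control. Compounds are applied, and growth inhibition is measured against vehicle-treated cultures.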

[7] = NCI Yeast Anticancer Drug Screen. Data for the mlh1 strain (AID 171);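 note: 0% = growth of vehicle-treated control cultures of the same strain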; conditions: S. cerevisiae mlh1 strain growth inhibition, active compounds read high
Summary of the method: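 Growth of the mutant yeast strain after compound exposure, expressed as inhibition relative to vehicle-only controls.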

[8] = NCI Yeast Anticancer Drug Screen. Data for the sgs1 strain (AID 173);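 note: 0% = growth of vehicle-only control cultures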; conditions: S. cerevisiae sgs1 mutant, active compounds read high
Summary of the method: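 Growth of a yeast strain bearing a defined genetic alteration is measured after compound treatment. Inhibition is expressed relative to vehicle-only controls.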

[9] = NCI Yeast Anticancer Drug Screen. Data for the mlh1 rad18 strain (AID 175); conditions: S. cerevisiae mlh1 rad18 strain growth inhibition, active compounds read high
Summary of the method: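 Read-out is yeast growth inhibition, calculated against vehicle-only controls. The compound was applied to a strain engineered with DNA damage repair alterations.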

[10] = NCI Yeast Anticancer Drug Screen. Data for the rad52 strain (AID 147);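 note: 0% = growth of vehicle-treated control cultures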; conditions: S. cerevisiae rad52 mutant growth inhibition, active compounds read high
Summary of the method: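 Compounds are applied to a genetically defined yeast strain lacking normal DNA damage repair, and inhibition of growth is expressed relative to cultures given vehicle only.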

[11] = NCI Yeast Anticancer Drug Screen. Data for the wt1 strain (AID 149);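 note: 0% = growth of vehicle-treated wt1 cultures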; conditions: S. cerevisiae wt1 strain (SPY 50644) growth inhibition, active compounds read high
Summary of the method: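 Using yeast strain wt1, compound-induced growth inhibition was determined against vehicle-treated cultures.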

[12] = NCI Yeast Anticancer Drug Screen. Data for the rad50EPP+ strain (AID 151);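 note: 0% = growth of vehicle-treated control cultures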; conditions: S. cerevisiae rad50 mutant strain, active compounds read high
Summary of the method: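 Compounds were applied to the rad50EPP+ yeast strain, which bears a defined DNA repair alteration, and growth inhibition was determined relative to vehicle-treated cultures.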

[13] = NCI Yeast Anticancer Drug Screen. Data for the rad50 strain (AID 155);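 note: 0% = growth of vehicle-only cultures of the same strain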; conditions: S. cerevisiae rad50 strain growth inhibition, active compounds read high
Summary of the method: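 Relative growth inhibition (compound vs vehicle) was measured in yeast with a defined repair-gene alteration.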

[14] = NCI Yeast Anticancer Drug Screen. Data for the CLN2oe strain (AID 163);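 note: 0% = growth of vehicle-only control cultures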; conditions: S. cerevisiae CLN2oe strain, active compounds read high
Summary of the method: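 Growth of a genetically modified yeast strain is measured after compound exposure and compared with cultures given vehicle alone.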

[15] = at 5.0 µM (retest, dose inferred, filed as 0.5)
[16] = at 50.0 µM (retest, dose inferred, filed as 5.0)

Measured: growth inhibition

Cc1cccc(/C=N/NC(=S)N(C)CCc2ccccn2)n1
active: [1]; at 100.0 µM 99% | [2]; at 1.2 µM 95% | [2]; at 3.7 µM 97% | [2]; at 11.0 µM 99% | [2]; at 33.0 µM 99% | [2]; at 100.0 µM 99% | [3]; [16] 97% | [3]; at 50.0 µM 91.3% | [4]; [16] 97% | [4]; at 50.0 µM 90.7% | [5]; at 3.7 µM 91% | [5]; at 11.0 µM 97% | [5]; at 33.0 µM 98% | [5]; [16] 99% | [5]; at 50.0 µM 91% | [5]; at 100.0 µM 98% | [6]; at 1.2 µM 89% | [6]; at 3.7 µM 93% | [6]; at 11.0 µM 97% | [6]; at 33.0 µM 98% | [6]; at 100.0 µM 99% | [7]; at 1.2 µM 91% | [7]; at 3.7 µM 95% | [7]; at 11.0 µM 98% | [7]; at 33.0 µM 98% | [7]; at 100.0 µM 99% | [8]; at 1.2 µM 97% | [8]; at 3.7 µM 98% | [8]; at 11.0 µM 99% | [8]; at 33.0 µM 99% | [8]; at 100.0 µM 98% | [9]; [16] 99% | [9]; at 50.0 µM 92.1%
inactive: [3]; [15] 44% | [4]; [15] 9% | [5]; at 1.2 µM 56% | [5]; [15] 56% | [9]; [15] 61%

Cc1ccc(S(=O)(=O)N/N=C/C2(c3ccccc3)c3ccccc3-c3ccccc32)cc1
inactive: [10]; at 1.2 µM 41% | [10]; at 3.7 µM 45% | [11]; at 1.2 µM 25% | [11]; at 3.7 µM 13% | [11]; at 11.0 µM 34% | [12]; at 1.2 µM 11% | [12]; at 3.7 µM 2% | [12]; at 11.0 µM 17% | [12]; at 33.0 µM -8% | [12]; at 100.0 µM -37% | [13]; at 1.2 µM 4% | [13]; at 3.7 µM 36% | [13]; [15] 38% | [13]; at 50.0 µM 29.5% | [1]; at 1.2 µM 25% | [1]; at 3.7 µM 15% | [1]; [15] 22% | [1]; at 11.0 µM 27% | [1]; at 50.0 µM 7.7% | [3]; [15] 31% | [3]; at 50.0 µM 33.8% | [14]; at 1.2 µM 37% | [14]; at 3.7 µM 38% | [4]; [15] 45% | [4]; at 50.0 µM 16.1% | [5]; at 1.2 µM 19% | [5]; at 3.7 µM 9% | [5]; [15] 20% | [5]; at 11.0 µM 54% | [5]; at 50.0 µM 29.1% | [5]; at 100.0 µM 62% | [6]; at 1.2 µM -8% | [6]; at 3.7 µM 18% | [7]; at 1.2 µM 21% | [7]; at 3.7 µM 7% | [7]; at 11.0 µM 30% | [7]; at 33.0 µM 61% | [8]; at 1.2 µM 16% | [8]; at 3.7 µM 15% | [8]; at 11.0 µM 45%
active: [10]; at 11.0 µM 79% | [10]; at 33.0 µM 93% | [10]; at 100.0 µM 86% | [11]; at 33.0 µM 87% | [11]; at 100.0 µM 83% | [13]; at 11.0 µM 82% | [13]; at 33.0 µM 90% | [13]; [16] 92% | [13]; at 100.0 µM 77% | [1]; at 33.0 µM 78% | [1]; [16] 93% | [1]; at 100.0 µM 84% | [3]; [16] 93% | [14]; at 11.0 µM 80% | [14]; at 33.0 µM 91% | [14]; at 100.0 µM 76% | [4]; [16] 90% | [5]; at 33.0 µM 88% | [5]; [16] 90% | [6]; at 11.0 µM 76% | [6]; at 33.0 µM 91% | [6]; at 100.0 µM 80% | [7]; at 100.0 µM 71% | [8]; at 33.0 µM 82% | [8]; at 100.0 µM 80% | [9]; [15] 79% | [9]; [16] 91% | [9]; at 50.0 µM 70.5%
